Experimental data published in the supplement of paper PMC7411054.

These molecules were tested on A549-ACTB-RAB5A (assay: phenotypically active (imaging signature differs from DMSO and reproducible) at any of 0.3-9 uM (binary (1 = active, 0 = inactive)); higher = active). Settings: treatment time: 24 h.
Outline: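 The reporter lines, fifteen in total and built by gene editing in A549, HepG2 and WPMY1 cells, used BFP for segmentation alongside GFP and RFP/FusionRed markers. Each was treated at 0.3, 1, 3 or 9 µM for 24 h in four wells and then imaged live, with live-cell features normalised to solvent control wells. Deviation meant ≥3 of 4 wells beyond the 95th percentile of control Euclidean distances; reproducibility meant a median replicate Pearson correlation above the 95th percentile of non-replicates. Only conditions meeting both were scored as phenotypically active.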

Phenotypically active, active:
CSc1ccc2c(c1)N(CCC1CCCCN1C)c1ccccc1S2 (stereo unspecified) [thioridazine] 1, CCCNCC(O)COc1ccccc1C(=O)CCc1ccccc1 (stereo unspecified) [propafenone] 1, O=C(O)[C@@H]1[C@H]2C[C@H]3c4[nH]c5ccccc5c4CCN3C[C@@H]2CC[C@@H]1O [Yohimbinic acid monohydrate] 1, COc1cc(N2CCC(N)CC2)ccc1Nc1ncc(Cl)c(-c2c[nH]c3ccccc23)n1 1, COc1cc2ncnc(Nc3ccc(Cl)cc3F)c2cc1OC 1, Cc1noc(C)c1-c1ccc2c(c1)nc(CCc1ccc(OCCCN(C)C)cc1)n2CCN1CCOCC1 1, Cc1ccc(NC(=O)c2cccc(N(C)C)c2)cc1NC(=O)c1ccc(O)cc1 1, Cc1cc(Nc2ccc(NC(=O)c3ccc(Nc4ccnc5ccccc45)cc3)cc2)nc(N)n1 1, Cc1ccc(NC2=CC(=O)c3sc(C)nc3C2=O)cc1 [Ryuvidine] 1, C[C@]1(O)C[C@@H](c2nc(-c3ccc4ccc(-c5ccccc5)nc4c3)c3c(N)nccn32)C1 [linsitinib] 1, COc1cc2c(cc1OCCCN1CCCC1)N=C(N)C21CCC1 1, O=C(O)C[C@H](O)C[C@H](O)/C=C/c1c(C2CC2)nc2ccccc2c1-c1ccc(F)cc1 [Pitavastatin calcium] 1, CC#CC(=O)N1CCC[C@H]1c1nc(-c2ccc(C(=O)Nc3ccccn3)cc2)c2c(N)nccn12 [acalabrutinib] 1, NC(=O)c1cccc(-c2cc(Nc3ccc(OC(F)(F)F)cc3)ncn2)c1 1, CN1[C@@H]2CC[C@H]1C[C@@H](OC(c1ccccc1)c1ccccc1)C2 [benztropine] 1, NS(=O)(=O)c1nn2cc(-c3ccccc3)nc2s1 1
